According to the supplement of paper PMC12067093, “Discovery and optimisation of a covalent ligand for TRIM25 and its application to targeted protein ubiquitination” (Chemical Science, 2025):
Targets with the largest changes are over-represented here; the source holds about 21,000 in all.

Compound: Cc1cc(ccc1-c1ccccc1)C(=O)N1CCCN(CC1)C(=O)CCl [compound 10]
Assay: probe-labelled cysteine peptide fold change vs DMSO (competition) (log2 fold change); higher = less target engagement (more negative = stronger competition)
Conditions: THP-1, incubation time: 4 h
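Further: competitive profiling in live THP-1 cells: cysteine peptides tagged with an iodoacetamide desthiobiotin (IA-DTB) probe, intensity after compound treatment relative to DMSO-treated cells.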

Sequence of UniProt Q9UQL6 (Q9UQL6 whole entry, looked up): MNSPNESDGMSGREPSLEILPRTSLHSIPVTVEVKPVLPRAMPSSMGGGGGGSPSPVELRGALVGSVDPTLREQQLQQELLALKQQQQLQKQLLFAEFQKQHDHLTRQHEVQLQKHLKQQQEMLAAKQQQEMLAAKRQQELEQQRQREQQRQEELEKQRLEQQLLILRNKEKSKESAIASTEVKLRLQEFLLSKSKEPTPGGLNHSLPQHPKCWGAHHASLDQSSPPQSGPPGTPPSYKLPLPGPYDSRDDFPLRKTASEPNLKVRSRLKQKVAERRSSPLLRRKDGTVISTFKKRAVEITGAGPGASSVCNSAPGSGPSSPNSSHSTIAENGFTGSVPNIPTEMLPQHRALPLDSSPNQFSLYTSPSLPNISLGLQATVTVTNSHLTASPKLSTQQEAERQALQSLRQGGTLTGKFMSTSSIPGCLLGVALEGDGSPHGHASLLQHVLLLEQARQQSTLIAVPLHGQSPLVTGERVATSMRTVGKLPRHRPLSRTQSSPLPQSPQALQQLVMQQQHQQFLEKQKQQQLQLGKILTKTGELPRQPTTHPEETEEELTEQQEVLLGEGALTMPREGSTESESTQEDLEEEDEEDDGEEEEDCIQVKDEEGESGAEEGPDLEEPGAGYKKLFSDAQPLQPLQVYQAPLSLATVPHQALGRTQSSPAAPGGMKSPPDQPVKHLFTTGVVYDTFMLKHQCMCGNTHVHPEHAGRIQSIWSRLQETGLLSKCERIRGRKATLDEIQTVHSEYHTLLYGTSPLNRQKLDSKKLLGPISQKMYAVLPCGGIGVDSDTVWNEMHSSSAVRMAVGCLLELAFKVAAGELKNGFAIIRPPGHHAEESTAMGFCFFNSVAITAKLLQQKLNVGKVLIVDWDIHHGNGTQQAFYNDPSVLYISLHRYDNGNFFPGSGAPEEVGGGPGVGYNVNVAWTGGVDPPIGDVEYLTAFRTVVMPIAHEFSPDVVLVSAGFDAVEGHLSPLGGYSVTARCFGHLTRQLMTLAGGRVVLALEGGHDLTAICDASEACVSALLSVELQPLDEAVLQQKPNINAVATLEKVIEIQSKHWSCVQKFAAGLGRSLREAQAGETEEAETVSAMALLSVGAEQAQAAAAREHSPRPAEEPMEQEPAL
Sequence of UniProt Q8NB37 (Q8NB37 whole entry, looked up): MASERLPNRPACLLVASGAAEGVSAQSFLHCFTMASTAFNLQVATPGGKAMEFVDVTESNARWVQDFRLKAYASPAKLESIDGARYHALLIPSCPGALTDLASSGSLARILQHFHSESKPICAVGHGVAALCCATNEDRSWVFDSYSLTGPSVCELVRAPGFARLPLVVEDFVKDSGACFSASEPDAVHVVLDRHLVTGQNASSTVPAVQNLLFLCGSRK
Sequence of UniProt P04222 (P04222 whole entry, looked up): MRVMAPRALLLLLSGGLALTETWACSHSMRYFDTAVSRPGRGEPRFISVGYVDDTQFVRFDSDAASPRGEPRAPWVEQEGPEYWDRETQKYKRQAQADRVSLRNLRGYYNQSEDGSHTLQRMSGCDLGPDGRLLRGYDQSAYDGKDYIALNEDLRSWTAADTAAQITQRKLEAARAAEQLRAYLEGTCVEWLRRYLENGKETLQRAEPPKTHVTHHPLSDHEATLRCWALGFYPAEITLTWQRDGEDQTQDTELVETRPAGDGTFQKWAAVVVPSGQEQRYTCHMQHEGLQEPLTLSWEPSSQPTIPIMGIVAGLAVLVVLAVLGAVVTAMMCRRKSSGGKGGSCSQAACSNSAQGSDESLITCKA
Sequence of UniProt P07203 (P07203 whole entry, looked up): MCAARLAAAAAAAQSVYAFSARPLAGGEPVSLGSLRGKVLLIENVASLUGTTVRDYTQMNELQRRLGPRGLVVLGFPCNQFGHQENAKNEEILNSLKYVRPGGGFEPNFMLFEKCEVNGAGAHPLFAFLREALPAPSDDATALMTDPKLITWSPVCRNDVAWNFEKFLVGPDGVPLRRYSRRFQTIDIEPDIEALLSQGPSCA
Sequence of UniProt Q9UBQ7 (Q9UBQ7 whole entry, looked up): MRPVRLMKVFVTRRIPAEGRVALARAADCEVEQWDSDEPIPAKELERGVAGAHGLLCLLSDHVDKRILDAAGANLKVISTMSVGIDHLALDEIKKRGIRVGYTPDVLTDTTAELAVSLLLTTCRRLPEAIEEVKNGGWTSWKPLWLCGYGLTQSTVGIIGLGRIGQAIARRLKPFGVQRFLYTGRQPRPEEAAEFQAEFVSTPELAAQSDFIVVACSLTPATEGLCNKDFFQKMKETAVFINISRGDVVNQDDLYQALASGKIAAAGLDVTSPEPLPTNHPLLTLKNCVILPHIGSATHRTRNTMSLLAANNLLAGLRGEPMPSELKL
Sequence of UniProt Q86XA9 (Q86XA9 whole entry): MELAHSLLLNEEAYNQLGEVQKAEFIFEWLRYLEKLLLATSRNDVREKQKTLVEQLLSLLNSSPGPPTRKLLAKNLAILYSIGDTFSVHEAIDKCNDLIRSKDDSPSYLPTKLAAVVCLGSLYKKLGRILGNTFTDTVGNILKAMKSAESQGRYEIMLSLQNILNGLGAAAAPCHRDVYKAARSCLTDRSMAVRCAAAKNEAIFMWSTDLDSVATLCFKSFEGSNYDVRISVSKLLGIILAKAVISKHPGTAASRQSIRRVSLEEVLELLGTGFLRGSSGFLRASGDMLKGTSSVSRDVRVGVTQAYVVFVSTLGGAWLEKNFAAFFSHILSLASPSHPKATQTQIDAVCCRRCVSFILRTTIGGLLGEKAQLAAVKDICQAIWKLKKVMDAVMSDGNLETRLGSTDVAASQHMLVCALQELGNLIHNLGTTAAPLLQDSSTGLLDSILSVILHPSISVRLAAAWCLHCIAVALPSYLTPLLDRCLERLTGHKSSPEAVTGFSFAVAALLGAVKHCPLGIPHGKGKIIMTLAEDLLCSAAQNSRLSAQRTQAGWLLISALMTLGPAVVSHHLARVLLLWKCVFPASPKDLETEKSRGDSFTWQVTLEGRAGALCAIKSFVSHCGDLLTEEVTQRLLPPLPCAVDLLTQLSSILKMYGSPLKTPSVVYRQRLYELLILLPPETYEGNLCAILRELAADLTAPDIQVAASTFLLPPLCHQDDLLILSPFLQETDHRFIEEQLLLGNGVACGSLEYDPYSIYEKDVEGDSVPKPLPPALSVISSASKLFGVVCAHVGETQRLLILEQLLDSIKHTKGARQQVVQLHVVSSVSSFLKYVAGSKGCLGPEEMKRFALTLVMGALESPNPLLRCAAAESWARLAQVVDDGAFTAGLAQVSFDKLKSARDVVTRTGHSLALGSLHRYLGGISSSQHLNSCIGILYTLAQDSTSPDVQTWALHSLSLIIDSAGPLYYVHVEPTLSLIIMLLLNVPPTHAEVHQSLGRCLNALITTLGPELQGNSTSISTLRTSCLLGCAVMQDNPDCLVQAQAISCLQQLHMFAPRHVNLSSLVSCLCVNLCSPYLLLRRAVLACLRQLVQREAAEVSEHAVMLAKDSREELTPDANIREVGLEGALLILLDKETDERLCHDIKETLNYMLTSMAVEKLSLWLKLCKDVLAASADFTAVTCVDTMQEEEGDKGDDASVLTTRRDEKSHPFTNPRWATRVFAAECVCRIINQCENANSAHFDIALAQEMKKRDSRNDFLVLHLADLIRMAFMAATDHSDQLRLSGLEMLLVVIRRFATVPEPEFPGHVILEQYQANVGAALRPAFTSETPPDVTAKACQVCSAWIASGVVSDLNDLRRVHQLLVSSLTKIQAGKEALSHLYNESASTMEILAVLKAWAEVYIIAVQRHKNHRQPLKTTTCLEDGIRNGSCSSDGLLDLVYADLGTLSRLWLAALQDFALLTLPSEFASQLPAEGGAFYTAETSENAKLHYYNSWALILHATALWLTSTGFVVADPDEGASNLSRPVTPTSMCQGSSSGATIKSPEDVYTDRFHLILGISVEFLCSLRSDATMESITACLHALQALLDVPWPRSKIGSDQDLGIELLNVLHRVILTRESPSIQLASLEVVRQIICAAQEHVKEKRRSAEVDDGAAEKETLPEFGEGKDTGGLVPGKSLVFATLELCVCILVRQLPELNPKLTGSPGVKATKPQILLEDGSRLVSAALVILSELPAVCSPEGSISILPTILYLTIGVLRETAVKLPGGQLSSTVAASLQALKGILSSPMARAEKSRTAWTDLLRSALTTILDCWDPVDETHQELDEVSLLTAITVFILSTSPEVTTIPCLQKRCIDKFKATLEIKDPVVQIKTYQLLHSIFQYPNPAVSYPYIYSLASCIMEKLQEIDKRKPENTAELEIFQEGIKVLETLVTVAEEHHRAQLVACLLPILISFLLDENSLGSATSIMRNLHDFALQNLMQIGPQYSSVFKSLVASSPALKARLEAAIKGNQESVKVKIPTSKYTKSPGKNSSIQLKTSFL
Sequence of UniProt Q8NFG4 (Q8NFG4 whole entry, looked up): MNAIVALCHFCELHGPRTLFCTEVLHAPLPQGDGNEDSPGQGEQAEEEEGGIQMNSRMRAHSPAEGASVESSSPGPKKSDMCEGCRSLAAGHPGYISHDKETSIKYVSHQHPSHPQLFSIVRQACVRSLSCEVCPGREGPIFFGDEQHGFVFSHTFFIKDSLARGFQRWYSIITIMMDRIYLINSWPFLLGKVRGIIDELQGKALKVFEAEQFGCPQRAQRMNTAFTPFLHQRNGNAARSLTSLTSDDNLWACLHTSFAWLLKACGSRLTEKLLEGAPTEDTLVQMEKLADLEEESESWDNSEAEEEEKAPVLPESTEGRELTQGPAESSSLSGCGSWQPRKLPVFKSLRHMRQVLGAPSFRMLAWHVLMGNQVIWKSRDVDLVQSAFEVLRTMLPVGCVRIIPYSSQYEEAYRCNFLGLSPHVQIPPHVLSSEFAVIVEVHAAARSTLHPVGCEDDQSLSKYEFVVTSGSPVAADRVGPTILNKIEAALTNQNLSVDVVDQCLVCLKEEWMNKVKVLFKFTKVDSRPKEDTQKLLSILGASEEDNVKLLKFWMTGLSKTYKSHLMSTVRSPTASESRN
Sequence of UniProt Q9NQE9 (Q9NQE9 whole entry, looked up): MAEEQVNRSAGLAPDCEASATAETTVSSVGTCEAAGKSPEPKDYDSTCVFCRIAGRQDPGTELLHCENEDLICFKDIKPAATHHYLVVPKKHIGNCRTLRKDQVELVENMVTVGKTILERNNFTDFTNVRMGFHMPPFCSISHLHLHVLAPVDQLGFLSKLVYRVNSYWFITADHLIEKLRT

| Target | probe-labelled cysteine peptide fold change (10 µM) | probe-labelled cysteine peptide fold change (50 µM) |
| --- | --- | --- |
| HINT3_Q9NQE9_66+73_QDPGTELLHCENEDLICFK (UniProt Q9NQE9) | -0.386 | -0.532 |
| GTF2B_Q00403_34+37_AGDMICPECGLVVGDR (UniProt Q00403) | 0.105 | 0.0895 |
| FHL1_Q13642_150_GEDFYCVTCHETK (UniProt Q13642) | 0.107 | -0.0472 |
| FLAD1_Q8NFF5_338_LTLDSEEEGPLEECLAYLTAR (UniProt Q8NFF5) | -0.0485 | 0.177 |
| HDAC5_Q9UQL6_982_CFGHLTR (UniProt Q9UQL6) | 0.138 | -0.104 |
| FTSJ3_Q8IY81_293_VCCQDIR (UniProt Q8IY81) | 0.217 | -0.481 |
| HEATR5A_Q86XA9_1635_QIICAAQEHVK (UniProt Q86XA9) | 0.0658 | 0.171 |
| GEMIN5_Q8TEQ6_1421_NEPEVEAEQPLCSSQSQCK (UniProt Q8TEQ6) | 0.068 | -0.124 |
| GOLGA3_Q08378_769_LGELQGEAASREDTICLLQNEK (UniProt Q08378) | -0.084 | -0.193 |
| GRHPR_Q9UBQ7_29_AADCEVEQWDSDEPIPAK (UniProt Q9UBQ7) | -0.563 | -0.167 |
| GTF2I_P78347_475_MVDQLFCK (UniProt P78347) | -0.213 | 0.51 |
| GLRX_P35754_26_VVVFIKPTCPYCR (UniProt P35754) | -1.05 | -3.44 |
| HLA-C_P04222_345+364_GGSCSQAASSNSAQGSDESLIACKA (UniProt P04222) | -0.638 | -1.66 |
| FHL2_Q14192_275_GFLTERDDILCPDCGK (UniProt Q14192) | 0.0254 | -0.163 |
| FKBP8_Q14318_274_CLNNLAASQLK (UniProt Q14318) | 0.0653 | -0.0462 |
| GPX1_P07203_78_GLVVLGFPCNQFGHQENAKNEEILNSLK (UniProt P07203) | -0.208 | -1.3 |
| FLCN_Q8NFG4_215_VFEAEQFGCPQR (UniProt Q8NFG4) | -0.0204 | -0.54 |
| GATD1_Q8NB37_94_YHALLIPSCPGALTDLASSGSLAR (UniProt Q8NB37) | 0.0159 | -0.00276 |
